Laboratory results as given in PubChem BioAssay (NCI).
Compounds without any hit were thinned out: in the full panel of roughly 83,000, 20% have a hit.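 The test compound was applied at a single concentration to cells in 96-well plates for 48 hours, and percent growth was recorded.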 Active and inactive are the calls of the source. The calls were made as follows: active = growth percent below 10; inactive = the rest.

How the values were obtained:
Experiment in all cases: NCI-60 one-dose screen, 48 h (100 = growth as untreated, 0 = no growth, -100 = all killed)
Details in all cases: 10 µM unless noted
[1] = tested on: SK-MEL-2 melanoma
[2] = tested on: EKVX NSCLC
[3] = tested on: SN12C renal
[4] = tested on: UO-31 renal
[5] = tested on: TK-10 renal
[6] = tested on: ACHN renal
[7] = tested on: CAKI-1 renal
[8] = tested on: CCRF-CEM leukemia
[9] = tested on: MOLT-4 leukemia

Measured: growth

N/C(=N\C(N)=N\c1nc2ccccc2s1)c1cccc(Cl)c1
inactive: [1] 100% | [2] 83.3% | [3] 38.5% | [4] 33.2% | [5] 111% | [6] 75.5% | [7] 33.2% | [8] 73.3% | [9] 72.5%

O=S(=O)(NCCNc1nccc(-c2c(-c3cccc(O)c3)nc3occn23)n1)c1ccc(Cl)cc1
inactive: [1] 83.4% | [2] 125% | [3] 100% | [4] 110% | [5] 143% | [6] 98.5% | [7] 79.6% | [8] 106% | [9] 103%

COc1cc(F)c(/C=C/c2cc(/C=C/c3cc(OC)c(OC)cc3F)on2)cc1OC
inactive: [1] 76.3% | [2] 102% | [3] 91.6% | [4] 91.2% | [5] 100% | [6] 80% | [7] 90.1% | [8] 91.9% | [9] 91.1%

CC1=C(C(=O)/C=C/c2c[nH]c3ccccc23)C(c2ccccc2)NC(=S)N1 (stereo not given)
inactive: [1] 99.2% | [2] 85.1% | [3] 91.6% | [4] 63.9% | [5] 135% | [6] 93.5% | [7] 77.8% | [8] 103% | [9] 101%

Nc1n[nH]c2cccc(C#Cc3cccc(C(=O)Nc4cc(CN5CCOCC5)cc(C(F)(F)F)c4)c3)c12
active: [1] 4.06%
inactive: [2] 60.6% | [3] 39.1% | [4] 17.6% | [5] 67.7% | [6] 27% | [7] 48.8% | [8] 19.4% | [9] 23.8%
